# Screens (PubChem)
# RBX1-CUL1 inh: human ROC1-CUL1 E3 ligase inhibition | inhibition, % at 10 µM | 140,000 compounds, 0.6% hits | in vitro K48 di-Ub FRET, acceptor:donor ratio, 45 min | P62877+Q13616; in the data active = inhibition above about 25%
# Target sequence (P62877 whole entry, looked up): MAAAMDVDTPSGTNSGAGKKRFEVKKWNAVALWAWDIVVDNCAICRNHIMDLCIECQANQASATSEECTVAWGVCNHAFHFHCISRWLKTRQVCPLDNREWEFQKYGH
# Target sequence (Q13616 whole entry, looked up): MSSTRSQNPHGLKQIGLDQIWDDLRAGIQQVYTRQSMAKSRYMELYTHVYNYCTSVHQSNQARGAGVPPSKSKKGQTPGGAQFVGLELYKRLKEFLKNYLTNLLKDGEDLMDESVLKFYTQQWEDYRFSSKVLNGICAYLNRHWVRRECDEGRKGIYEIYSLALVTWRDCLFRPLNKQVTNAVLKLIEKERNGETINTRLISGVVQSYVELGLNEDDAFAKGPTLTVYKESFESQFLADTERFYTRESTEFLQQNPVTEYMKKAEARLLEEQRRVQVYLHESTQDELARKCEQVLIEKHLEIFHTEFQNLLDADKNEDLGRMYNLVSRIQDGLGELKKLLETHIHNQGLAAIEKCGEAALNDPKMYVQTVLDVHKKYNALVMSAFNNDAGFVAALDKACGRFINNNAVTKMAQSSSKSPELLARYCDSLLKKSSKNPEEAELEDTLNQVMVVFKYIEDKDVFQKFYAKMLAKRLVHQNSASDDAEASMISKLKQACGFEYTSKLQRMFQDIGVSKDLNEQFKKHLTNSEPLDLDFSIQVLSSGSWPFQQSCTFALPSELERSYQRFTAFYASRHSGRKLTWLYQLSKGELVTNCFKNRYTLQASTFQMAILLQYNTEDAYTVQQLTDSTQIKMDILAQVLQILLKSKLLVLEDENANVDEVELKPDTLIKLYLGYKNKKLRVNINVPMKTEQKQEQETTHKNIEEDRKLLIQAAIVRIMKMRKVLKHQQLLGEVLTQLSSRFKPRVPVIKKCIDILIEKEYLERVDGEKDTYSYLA
# Starred values were filed as active, the others as inactive. This is one part of a sample in which hits are shown more often than they occur.
SMILES,RBX1-CUL1 inh
O=C(O)COc1ccc(Br)cc1Cl,-3
COc1ccc(Br)cc1/C=C/C(=O)c1ccc(OS(C)(=O)=O)cc1,0
C=CCn1c(SCC(=O)Nc2ccc(C)cc2C)nc2sc(C)cc2c1=O,-3
O=C(COc1ccccc1-c1ccnn1-c1ccccc1)N/N=C/c1cc2ccccc2nc1Cl,-4
Cc1cccc(NC(=O)CN2C(=O)S/C(=C/c3ccc(-c4cc(C(=O)O)ccc4Cl)o3)C2=O)c1,21
Cc1cc(NC(=O)Nc2nnc(N3CCCCCC3)s2)ccc1Br,1
CC1=NOC(=O)/C1=C\c1ccc(N(C)C)cc1,1
COc1ccccc1NC(=O)C1C(C)=NC(SCC(N)=O)=C(C#N)C1c1ccccc1 (configuration not stated),1
Cc1ccc(NC(=O)c2c(N)sc3c2CCCCC3)c(C)c1,65*
O=C1NN(c2ccc(I)cc2)C(=O)/C1=C\c1ccccc1O,-7
Cc1c(C(=O)O)cccc1-n1c(C)cc(/C=N/Nc2ccc([N+](=O)[O-])cn2)c1C,82*
CNc1nc(C)nc(N(C)N(C)C(C)=O)n1,2
CC1(C)C(=O)C2(C(=O)N(CC#N)CC#N)CCC1C2 (configuration not stated),11
Cc1ccccc1OCC(=O)NNc1ccc([N+](=O)[O-])cc1[N+](=O)[O-],36*
CC(=O)NNC(=S)NC(=O)c1cccc([N+](=O)[O-])c1,5
O=C(O)c1ccccc1SC1C(=O)Oc2ccccc2C1=O (configuration not stated),46*
C=C(C)C1CC=C(C)/C(=N/NC(=O)COc2ccccc2C)C1 (configuration not stated),11
C#CC(C)(CC)NC(=O)c1cc2cc(OC)ccc2oc1=O (configuration not stated),5
CCN1C(=O)S/C(=C/c2cccn2C)C1=O,-6
Cc1ccc(-c2ccccc2)n1-c1ccc(C(=O)O)cc1,3
COCCNC(=O)c1cnn2c(C(F)(F)F)cc(-c3cccc(OC)c3)nc12,-4
COc1ccc(N2C(=O)c3ccccc3NC2c2ccc(O)c(OC)c2)cc1 (configuration not stated),0
Cc1cc(C)n(-c2nnc(N/N=C/c3ccccc3O)nn2)n1,12
CCc1ccc(N2NC(=O)/C(=C\c3cccs3)C2=O)cc1,5
Nc1cc(C(=O)c2cccs2)ccc1Cl,-5
SMILES,RBX1-CUL1 inh
O=C1C(=Nc2ccc(Cl)c(Cl)c2)CC(=NS(=O)(=O)c2ccc(Cl)cc2)c2ccccc21,-15
COc1cc(CN2CCCN(C=O)CC2)ccc1OCC(O)CN1CCCCCCC1 (configuration not stated),-1
Cc1ccc(C)n1-c1cc(C(=O)O)ccc1Cl,101*
Cc1cccc(CN(CCc2ccccc2)CC2CCN(C)CC2)n1,9
O=C(NC1CCCCC1)c1ccc2c(c1)N(Cc1cccc(F)c1)C(=O)c1ccccc1S2,-5
C#CCNC(=O)C[n+]1c2ccccc2n2nc3c(cc21)c1cccc2cccc3c21,0
CNCc1cc(Br)ccc1OC,3
Cc1ccc(C)n1-c1ccc(CC(=O)O)cc1,67*
O=C(N/N=C/c1cccc(Cl)c1Cl)c1ccc(O)c(O)c1,55*
NC(=O)c1sc2nnc(-c3ccco3)c(-c3ccco3)c2c1N,-7
COc1cc(NS(=O)(=O)c2ccc(NC(=O)Nc3cccc(Cl)c3)cc2)nc(OC)n1,-5
Cn1cnc(S(=O)(=O)N2CCCC(C(=O)Nc3ccc(F)cc3Cl)C2)c1 (configuration not stated),0
COc1cc(CN2CCCC2)ccc1OCC(O)CN1CCCCCCC1 (configuration not stated),1
Cc1cccc(NC(=O)CN2C(=O)S/C(=C\c3cccn3-c3cccc(C(=O)O)c3)C2=O)c1,10
Cc1ccccc1Oc1ncccc1CNC(=O)C1CCCC1,5
COc1cc(/C=C2/C(=O)N(c3ccc(Cl)c(Cl)c3)N=C2C)ccc1OCc1ccccc1,0
CC1=NN(c2ccc(F)cc2)C(=O)C1=Cc1c(O)n(-c2ccccc2)c(=S)n(-c2ccccc2)c1=O,0
NC(=O)NCCOc1ccccc1,2
Cc1ccc(-c2csc(SC3C(=O)N(c4ccccc4)N=C3c3ccccc3)n2)cc1 (configuration not stated),83*
O=C1Nc2c(-c3ccc(Cl)cc3)cnn2CC1CC(=O)N1CCCCC1 (configuration not stated),-2
CCCCN1C(=O)/C(=C/c2ccc3c(c2)OCO3)C(=O)N(Cc2ccco2)C1=S,101*
CC(=O)C(C(C)=O)C1=CC(=O)C(=O)c2ccccc21,103*
CC(=O)c1ccc(N2CCN(S(=O)(=O)c3ccc4[nH]c5c(c4c3)CCCC5)CC2)cc1,7
COc1ccc(OC)c2c1C(=O)c1ccccc1-2,-1
Cc1cc(=O)[nH]c2c(C)cc(S(=O)(=O)N3CCCCC3)cc12,4
SMILES,RBX1-CUL1 inh
O=C1C2C(c3ccc(F)c(Cl)c3)OC3(C(=O)c4ccccc4C3=O)C2C(=O)N1c1ccc(Br)cc1 (configuration not stated),93*
CCOc1ccc(OCC)c(NC(=O)C2CCN(S(=O)(=O)c3c(C)noc3/C=C/c3ccccc3F)CC2)c1,-7
Cc1cc(Cl)ccc1OCCCCCN1CCNCC1,-4
CSC1=N/C(=C\c2cc(Br)ccc2OCC(=O)O)C(=O)S1,50*
O=C(O)Cc1ccccc1Sc1ccc(Cl)cc1,-12
COc1ccc(N2C(=O)C(F)(F)C2c2cccc(F)c2)cc1 (configuration not stated),-4
CCOC(=O)c1cnn2c(C(F)(F)F)cc(-c3ccc(C)c(C)c3)nc12,-5
CC1=C(C#N)C(=O)N(C)C(=O)/C1=C\c1ccc(-c2ccc(C(=O)OC(C)C)cc2)o1,-7
COc1ccc(C(=O)C2C(=O)C(=O)N(CCN(C)C)C2c2ccc(OCc3ccccc3)cc2)cc1 (configuration not stated),-5
O=C(CSc1nc2ccccc2n1Cc1ccc(Cl)cc1)N/N=C/c1ccccc1C(=O)O,0
CCCCCOc1cccc(C2C(C(=O)c3cccs3)C(=O)C(=O)N2CCN2CCOCC2)c1 (configuration not stated),14
CCOc1ccc(C(=O)N2CCc3ccccc3C2)cc1,-8
O=C(Cc1ccccc1Cl)c1ccc(O)c(O)c1O,101*
C=CCOc1c(Br)cc(/C=C2\SC(=O)N(Cc3ccc(F)cc3)C2=O)cc1OCC,-2
N#Cc1ccc(C(=O)Nc2cc3nn(-c4ccccc4)nc3cc2Cl)c(F)c1,-13
CCN(CC)c1ccc(/C=C2\C(=O)NC(=S)N(c3ccc(Br)cc3)C2=O)cc1,28*
O=C(c1ccc(Cl)s1)N1CCN(Cc2ccc(F)cc2)CC1,9
CCSC1=N/C(=C\c2ccc(C(=O)O)cc2)C(=O)S1,3
COc1ccc(-n2c(SCc3ccccc3F)nc3c([nH]c4ccccc43)c2=O)cc1,1
Cc1ccccc1OCC(=O)NC(C)C(=O)N/N=C\c1ccc2c(c1)n(C)c(=O)n2C (configuration not stated),9
Cc1ccccc1N1CCN(C(=O)c2ccc(C(C)(C)C)cc2)CC1,7
CCOc1ccc(OCC)c(C2c3c(n[nH]c3C)OC(=N)C2C#N)c1 (configuration not stated),-4
COc1cccc(N2CC(NC(=O)/C=C\c3ccc(OC)c(OC)c3)CC2=O)c1 (configuration not stated),-13
COc1cc(/C=C2\SC(=O)N(Cc3ccc(F)cc3)C2=O)ccc1OCc1ccc(C(=O)O)cc1,17
O=C(Oc1ccc2c(C(F)(F)F)cc(=O)oc2c1)c1ccccc1,-1
CCOC(=O)c1cc(-c2ccc(/C=C3/C(=O)ON=C3C)o2)ccc1Cl,-2
